Source: PubChem BioAssay
Entries with a potency or affinity are not part of this list. Inconclusive results are not listed. Activity calls are given as the source filed them.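 The calls were made as follows: active = signal-lowering compounds whose fitted half-maximal concentration is at or below twice the top tested dose in every run; inconclusive = runs disagree, flat 30 to 70% inhibition, or poor curve fit; inactive = the rest.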

experiment: inhibitors of CMV-promoter luciferase reporter, dose response, counter-screen for Pax8 inhibitor project, cell-based, HEK293, luminescence, dry powder (AID 743020); settings: SteadyGlo luminescence, 24 h; series mostly up to 35 µM;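 also: HEK293 cells stably expressing the CMV luciferase reporter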

Q: With `COc1cc(OC)c2c(-c3cccc(-c4ccc(OC)c(F)c4)c3)cc(=O)oc2c1` as the compound, how does the outcome read?
A: Its outcome is “inactive”.

Q: For `C[C@@H]1CCCCO[C@@H](CN(C)Cc2ccc(C(F)(F)F)cc2)[C@@H](C)CN([C@@H](C)CO)C(=O)c2cc(NS(=O)(=O)c3ccc(F)cc3)ccc2O1`, which outcome is on record?
A: Its outcome is “inactive”.

Q: Which outcome does the source give for `CC(=O)[C@@]1(O)Cc2c(O)c3c(c(O)c2[C@H](O[C@H]2C[C@H](N)[C@H](O)[C@H](C)O2)C1)C(=O)c1ccccc1C3=O` here?
A: Its outcome is “inactive”.

Q: For `Cc1ccc(NC(=O)Cn2ncc(Cl)c(Cl)c2=O)cc1S(=O)(=O)N1CCCCC1`, which outcome is on record?
A: The outcome was “inactive”.

Q: With `C[C@H](CO)N1C[C@H](C)[C@H](CN(C)S(=O)(=O)c2ccc(Cl)cc2)OCCCC[C@H](C)Oc2ccc(NS(=O)(=O)c3ccc(F)cc3)cc2C1=O` as the compound, how does the outcome read?
A: Its outcome is “inactive”.

Q: With `O=C(c1cc([N+](=O)[O-])ccc1N1CCOCC1)N1CCN(c2ccccc2)CC1` as the compound, how does the outcome read?
A: The outcome was “inactive”.

Q: For `Cc1noc(C)c1S(=O)(=O)N(C)C[C@@H]1OCCCC[C@H](C)Oc2ccc(NS(=O)(=O)c3ccc(Cl)cc3)cc2C(=O)N([C@H](C)CO)C[C@@H]1C`, which outcome is on record?
A: The outcome was “inactive”.

Q: Which outcome does the source give for `CCN(CC)S(=O)(=O)c1cc(NC(=O)Cn2ncc(Cl)c(Cl)c2=O)ccc1C` here?
A: The outcome was “inactive”.

Q: With `OCCCNc1nccc(-c2cc(Nc3cccc(Cl)c3)ncn2)n1` as the compound, how does the outcome read?
A: Its outcome is “inactive”.

Q: With `Nc1nnnn1/N=C/C(Br)=C/c1ccccc1` as the compound, how does the outcome read?
A: Its outcome is “inactive”.

Q: With `COc1ccc(C2=NNC(=Nc3cc(S(=O)(=O)N(C)C)ccc3C)SC2)c(OC)c1` as the compound, how does the outcome read?
A: The outcome was “inactive”.

Q: With `COc1ccc(NC(=O)c2c(Nc3ccccc3)sc(C(=O)c3ccc(F)cc3)c2N)cc1` as the compound, how does the outcome read?
A: Its outcome is “inactive”.

Q: With `C[C@@H]1CCCCO[C@H](CN(C)Cc2ccc(Cl)c(Cl)c2)[C@H](C)CN([C@@H](C)CO)C(=O)c2cc(NC(=O)Nc3ccccc3)ccc2O1` as the compound, how does the outcome read?
A: The outcome was “inactive”.

Q: With `C[C@@H]1CCCCO[C@H](CN(C)Cc2ccc(C(F)(F)F)cc2)[C@H](C)CN([C@@H](C)CO)C(=O)c2cc(NS(=O)(=O)c3cccs3)ccc2O1` as the compound, how does the outcome read?
A: Its outcome is “inactive”.

Q: Which outcome does the source give for `CCCNC(=O)Nc1ccc2c(c1)OC[C@H](C)N(Cc1ccc(-c3ccccn3)cc1)C[C@@H](C)[C@@H](OC)CN(C)C2=O` here?
A: Its outcome is “inactive”.

Q: For `C[C@@H]1CN([C@H](C)CO)C(=O)c2cc(NC(=O)Nc3ccc(F)cc3)ccc2O[C@@H](C)CCCCO[C@@H]1CN(C)Cc1ccc2c(c1)OCO2`, which outcome is on record?
A: The outcome was “inactive”.

Q: With `C[C@@H]1CN([C@H](C)CO)C(=O)Cc2cc(NC(=O)Nc3ccc(F)cc3)ccc2O[C@H]1CN(C)Cc1ccc(Cl)c(Cl)c1` as the compound, how does the outcome read?
A: Its outcome is “inactive”.

Q: Which outcome does the source give for `C[C@@H]1CCCCO[C@@H](CN(C)Cc2ccc(C(F)(F)F)cc2)[C@@H](C)CN([C@@H](C)CO)C(=O)c2cc(NS(=O)(=O)c3ccccc3)ccc2O1` here?
A: Its outcome is “inactive”.

Q: With `COc1ccc(/C=N/NC(=O)c2[nH]c3ccc(Br)cc3c2-c2ccccc2)cc1` as the compound, how does the outcome read?
A: Its outcome is “inactive”.

Q: With `O=C(C[C@H]1CC[C@H]2[C@@H](COC[C@@H](O)CN2Cc2ccc(Oc3ccccc3)cc2)O1)N1CCCCC1` as the compound, how does the outcome read?
A: The outcome was “inactive”.

Q: With `C[C@@H]1CN([C@H](C)CO)S(=O)(=O)c2ccc(C#CC3CCCC3)cc2O[C@@H]1CN(C)C(=O)Cc1ccncc1` as the compound, how does the outcome read?
A: The outcome was “inactive”.

Q: For `COc1ccc(-c2nc3c(c(SCC(=O)Nc4cccc(O)c4)n2)Cc2c(CO)cnc(C)c2O3)cc1`, which outcome is on record?
A: The outcome was “inactive”.

Q: For `COc1ccc(NC(=O)Nc2ccc3c(c2)CC(=O)N([C@H](C)CO)C[C@@H](C)[C@@H](CN(C)Cc2ccc(Oc4ccccc4)cc2)O3)cc1`, which outcome is on record?
A: Its outcome is “inactive”.

Q: With `CCOc1ccc(C(CN2CCOCC2)C(C)=O)cc1OC` (stereo not given) as the compound, how does the outcome read?
A: Its outcome is “inactive”.

Q: Which outcome does the source give for `CC1(Cc2ccc(OC(F)(F)F)cc2)C(=O)Nc2ccc(S(=O)(=O)NC3CCCCC3)cc21` (stereo not given) here?
A: Its outcome is “inactive”.

Q: Which outcome does the source give for `C[C@@H]1CCCCO[C@@H](CN(C)C(=O)Nc2cccc3ccccc23)[C@H](C)CN([C@H](C)CO)C(=O)c2cc(NS(=O)(=O)c3ccccc3)ccc2O1` here?
A: The outcome was “inactive”.

Q: For `O=C(Nc1ccc(Cl)c(Cl)c1)N[C@@H]1CC[C@H](CCn2cc(C3CCCCC3)nn2)O[C@H]1CO`, which outcome is on record?
A: The outcome was “inactive”.

Q: With `C[C@@H]1CCCCO[C@H](CN(C)Cc2ccc(C(F)(F)F)cc2)[C@H](C)CN([C@H](C)CO)C(=O)c2cc(NS(=O)(=O)c3cccs3)ccc2O1` as the compound, how does the outcome read?
A: The outcome was “inactive”.

Q: Which outcome does the source give for `O=C(Nc1cccc(Cl)c1)Nc1nnc(-c2ccncc2)s1` here?
A: Its outcome is “inactive”.

Q: For `C[C@H](CO)N1C[C@H](C)[C@@H](CN(C)S(=O)(=O)c2ccc(Cl)cc2)OCCCC[C@H](C)Oc2ccc(NS(=O)(=O)c3ccc(Cl)cc3)cc2C1=O`, which outcome is on record?
A: Its outcome is “inactive”.

Q: For `Cc1nc(Nc2nc(CSc3nc4ccccc4[nH]3)cc(=O)[nH]2)nc2ccccc12`, which outcome is on record?
A: Its outcome is “inactive”.

Q: With `O=C(Nc1cccc(NC(=O)c2cccs2)c1)c1ccc([N+](=O)[O-])o1` as the compound, how does the outcome read?
A: Its outcome is “inactive”.

Q: With `C=C(C)c1nc(Oc2ccccc2)nc(Oc2ccccc2)n1` as the compound, how does the outcome read?
A: Its outcome is “inactive”.

Q: For `C[C@@H]1CN([C@@H](C)CO)C(=O)Cc2cc(NC(=O)CCC(F)(F)F)ccc2O[C@H]1CN(C)Cc1ccc(-c2ccccc2)cc1`, which outcome is on record?
A: The outcome was “inactive”.

Q: For `COc1cccc(S(=O)(=O)N2CC[C@H]3[C@@H](CO)N(C)c4ccc(C#Cc5ccc(F)cc5)cc4[C@H]32)c1`, which outcome is on record?
A: The outcome was “inactive”.

Q: With `C[C@@H]1CCCCO[C@H](CN(C)Cc2ccc(C(F)(F)F)cc2)[C@H](C)CN([C@H](C)CO)C(=O)c2cc(NS(=O)(=O)c3ccccc3)ccc2O1` as the compound, how does the outcome read?
A: Its outcome is “inactive”.

Q: With `O=S(=O)(c1ccccc1F)N1CC[C@@H]2[C@@H](CO)Nc3ccc(C4=CCCCC4)cc3[C@@H]21` as the compound, how does the outcome read?
A: The outcome was “inactive”.

Q: For `CN1c2ccc(-c3cccc(F)c3)cc2[C@@H]2[C@@H](CCN2C(=O)Cc2ccccc2)[C@@H]1CO`, which outcome is on record?
A: Its outcome is “inactive”.

Q: For `CCc1cc(-c2n[nH]c(C)c2-c2nc3ccccc3n2C)c(O)cc1O`, which outcome is on record?
A: The outcome was “inactive”.

Q: For `COc1ccc(NC(=O)Nc2ccc3c(c2)C(=O)N([C@@H](C)CO)C[C@@H](C)[C@@H](CN(C)CC2CCCCC2)OCCCC[C@@H](C)O3)cc1`, which outcome is on record?
A: Its outcome is “inactive”.
